Most compounds without a hit are left out; they make up all but 1.5% or so of the library.
eIF4E-4G inh – eIF4E–eIF4G protein interaction inhibitors, primary screen, biochemical, uHTS, TR-FRET, eIF4GI fragment | Eukaryotic translation initiation factor 4E (Mus musculus) + Eukaryotic translation … | TR-FRET eIF4E-eIF4GI(517-606) binding, 2 h | inhibition, % at 21.7 µM | 220,000 compounds, 0.37% hits | AID 782, 2007;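 active = inhibition above about 30%, limit read from the data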;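 also: 0% = full FRET control wells and 100% = background wells lacking eIF4GI fragment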
eIF4H FP inh – human eIF4H binding inhibitors, primary screen, translation initiation inhibitor project, biochemical, uHTS, fluorescence polarization. AID 2012, 2009. 290,000 compounds, 0.94% hits. eIF4H fluorescence polarization binding assay. inhibition, % at 35 µM. Eukaryotic translation initiation factor 4H (Homo sapiens), Q15056;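 also: calls also rest on retests at 20 µM and on dose response follow-up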
PABP1 MLLE inh – inhibitors of PABP1 MLLE–PAM2 peptide binding, primary screen, biochemical, fluorescence polarization, FITC-PAM2, GST-MLLE. 360,000 compounds, 0.36% hits. Polyadenylate-binding protein 1 (Homo sapiens), P11940. inhibition, % at 20 µM; in the data active = inhibition above about 35%, passing the limit was not always enough;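 also: plate controls were DMSO wells with GST-MLLE for no effect and wells lacking GST-MLLE protein for full effect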
Target sequence (P11940 whole entry, looked up): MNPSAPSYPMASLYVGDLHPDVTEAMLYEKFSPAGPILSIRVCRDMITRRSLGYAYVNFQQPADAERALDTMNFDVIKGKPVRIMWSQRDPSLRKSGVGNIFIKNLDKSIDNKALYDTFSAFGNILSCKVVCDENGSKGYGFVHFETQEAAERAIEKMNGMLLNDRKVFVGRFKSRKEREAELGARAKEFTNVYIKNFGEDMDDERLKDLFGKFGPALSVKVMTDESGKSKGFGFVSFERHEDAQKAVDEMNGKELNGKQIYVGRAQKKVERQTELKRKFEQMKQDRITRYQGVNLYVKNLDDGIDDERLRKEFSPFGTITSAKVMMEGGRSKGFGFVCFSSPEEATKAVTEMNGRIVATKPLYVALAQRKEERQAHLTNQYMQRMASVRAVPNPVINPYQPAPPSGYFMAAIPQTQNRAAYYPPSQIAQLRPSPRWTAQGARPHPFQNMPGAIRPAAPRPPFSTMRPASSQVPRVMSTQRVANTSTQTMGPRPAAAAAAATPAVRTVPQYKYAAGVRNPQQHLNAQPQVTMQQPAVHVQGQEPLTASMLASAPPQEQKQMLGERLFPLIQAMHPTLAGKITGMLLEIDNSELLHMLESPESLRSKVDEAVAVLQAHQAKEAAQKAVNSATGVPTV
PABP FP inh – PABP poly(A) RNA binding inhibitors, primary screen, biochemical, fluorescence polarization, uHTS. Polyadenylate-binding protein 1 (Homo sapiens), P11940. calls only at 35 µM. 290,000 compounds, 1% hits. AID 2014, 2009;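 also: calls also rest on retests at 20 µM and on dose response follow-up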
Starred values were filed as active, the others as inactive; i = inactive; ? = inconclusive; nt = no result shown; + = active, no number; ! = a repeat was not active; [ ] = dose if it differs, or a comment. Unless noted, no rule for the calls is given here.

SMILES	eIF4E-4G inh	eIF4H FP inh	PABP1 MLLE inh	PABP FP inh
CC(=O)c1ccc2ccccc2c1OC(=O)c1ccncc1	nt	nt	1.6	nt
N#CC1=C(N)C(C#N)(C#N)C(c2cccnc2)C2CN(C(=O)OCc3ccccc3)CC=C12 (configuration not stated)	0.1	65.8*	20.9	i
CCNc1ccc(Br)cc(C(=O)/C=C/c2ccc3c(c2)OCO3)c1=O	27.4	78.5*	-57.0	+
Cc1ccc2cc(C#N)c(N3CCCN(C(=O)C4CCCO4)CC3)nc2c1C (configuration not stated)	0.6	93.8*	-4.2	+
CC(C)n1c(SCC(=O)Nc2nncs2)nnc1C1CC1	nt	-4.7	8.4	i
CSc1ccc(CN2CCC(C)(Oc3ccc(-n4ccnc4)cc3)C2)cc1 (configuration not stated)	nt	nt	4.5	nt
Cc1ccc(NC(=O)CCSc2nnc(-c3ccco3)o2)cc1	-1.2	2.3	8.5	i
COc1ccccc1CNC(=O)COc1cc(O)c2c(c1)OC(C)(C)CC2=O	nt	nt	-4.2	nt
Cc1cccc(N2CCN(C(=O)c3ccccn3)CC2C)c1 (configuration not stated)	0.7	?	-5.6	+
CC(C)(C)S(=O)N1Cc2cc(C(=O)NCc3ccc4c(c3)OCO4)nc(-c3cccc(-c4ccccc4)c3)c2[C@@H]1CCO (some centres not stated)	nt	nt	-6.5	nt
O=C(O)c1cc(-c2ccco2)nc2ccc(Br)cc12	4.7	87.0*	23.9	+!
CN(C)N1C(=O)/C(=C/c2ccco2)SC1=Nc1ccccc1	nt	nt	11.0	nt
O=C(O)CC(SCC(=O)Nc1ccc(S(=O)(=O)N2CCCC2)cc1)C(=O)O (configuration not stated)	1.2	-9.5	40.0*	i
O=C(CSc1ccc(-c2ccco2)nn1)c1ccc(F)cc1	-3.3	90.5	33.1	+
Fc1cccc(Cl)c1C1SCc2nc3ccccc3n21 (configuration not stated)	nt	nt	-2.8	nt
C[C@@H]1CN([C@@H](C)CO)C(=O)CCCn2cc(nn2)CO[C@H]1CN(C)C(=O)c1ccc2ccn(C)c2c1	nt	nt	-5.8	nt
CCCCCCCCCCCCCCCC[n+]1ccc(/C=N/O)cc1	70.0*[fluorescence artefact?]	12.9	3.7	i
COc1ccc(OCCCC(=O)OCC(=O)Nc2ncc(Cl)cc2Cl)cc1	nt	nt	45.4*	nt
CC1(C)N=C(N)N=C(N)N1c1ccc(CCCCc2ccccc2)cc1	nt	nt	0.0	nt
CCCS(=O)(=O)N1CCN=C1SCc1ccc(F)cc1	nt	-2.9	-4.0	i
COc1ccc(OC)c(Nc2ncnc3sc(-c4ccccc4)cc23)c1	38.4*	8.0	-4.1	i
CC(C)(C)C(=O)Nc1c2c(nn1-c1ccc(F)cc1)CSC2	nt	4.8	36.6*	i
CCc1ccccc1NC(=O)CCS(=O)(=O)c1ccc(Br)cc1	nt	32.8	2.5	i
COc1ccc(OC)c(NC(=O)C2(C)CCN2Cc2ccccc2OC(F)F)c1 (configuration not stated)	nt	nt	-0.9	nt
COc1ccc(N2Cc3cccc(C(=O)O)c3C2=O)cc1	10.6	93.3*	-3.5	+
SMILES	eIF4E-4G inh	eIF4H FP inh	PABP1 MLLE inh	PABP FP inh
C/C(N)=C(/C#N)C(=O)CN1C(=O)NC(Cc2c[nH]c3ccccc23)C1=O (configuration not stated)	nt	57.2*	-3.4	i
COc1ccc(-n2c(Cc3cccn3C)nnc2SCC(=O)Nc2cccc(F)c2)cc1	62.2*[fluorescence artefact?]	1.0	-32.5	i
O=C(Nc1ccc(S(=O)(=O)Nc2nccs2)cc1)c1ccc(=O)[nH]c1	3.2	73.3	-46.4	+
Cc1ccc(N=c2ssnc2Cl)cc1	72.0*[fluorescence artefact?]	0.5	22.5	i
CCSc1nnc(-c2cc(Br)ccc2NC(C)=O)c(=O)[nH]1	96.0*	2.4	-3.6	i
CCN(CC)C(=O)C1=C(C)N(CCCN2CCCC2=O)C(=O)C(CC(=O)NCc2cccc3ccccc23)C1 (configuration not stated)	nt	nt	0.9	nt
CC1=C(C(=O)N(C(C)C)C(C)C)CC(CC(=O)NCCc2ccccn2)C(=O)N1Cc1ccc(C(C)(C)C)cc1 (configuration not stated)	nt	nt	-0.7	nt
COc1ccc2c(c1)c(=O)oc1cc(OCC(=O)NC3CCCCC3)ccc12	6.8	91.1*	-12.9	i
COC(=O)c1ccccc1NC(=O)CCS(=O)(=O)c1ccc(Br)cc1	11.3	85.9*	-6.3	i
O=S1(=O)C=CC(c2ccccc2)C1 (configuration not stated)	2.1	-2.7	4.7	i
COc1ccc(S(=O)(=O)C(C#N)c2nc3ccccc3nc2N2CCCCC2)cc1 (configuration not stated)	4.4	97.2*	51.9	+
CCSC1=C(C#N)C2(CCCCC2)C2=C(CC(C)(C)CC2=O)N1	1.2	-7.6	-1.3	i
Cc1ccc(CNC(=O)c2ccc(N3CCc4ccccc43)c([N+](=O)[O-])c2)cc1	54.9*	2.6	7.4	i
O=[N+]([O-])c1cc(Br)c(O)c(C=Nc2ccc(N3CCOCC3)cc2)c1	11.5	43.1	5.7	i
Nc1ccn([C@@H]2O[C@H](CNC(=O)[C@@H](N)CSCc3ccccc3)[C@@H](O)[C@H]2O)c(=O)n1	nt	nt	-3.9	nt
Cc1c(-c2ccc(/C=N/NC(=O)C(=O)Nc3ccccc3F)o2)cccc1[N+](=O)[O-]	-8.0	7.0	-85.0	i
CN(C)S(=O)(=O)c1cccc(NC(=O)COC(=O)/C=C/c2ccco2)c1	2.8	86.0	-13.6	i
Cc1ccc(C)c(/C(O)=C2/C(=O)C(=O)N(CCN3CCOCC3)C2c2ccco2)c1 (configuration not stated)	2.9	54.8*	11.6	i
Cc1oc(-c2ccc(Cl)cc2)cc1-c1nn2c(-c3ccco3)nnc2s1	nt	64.4*	nt	+
CC(C(=O)N1CCCC1)N(c1ccc(Cl)cc1)S(C)(=O)=O (configuration not stated)	nt	nt	-6.2	nt
COC(=O)C1=C(O)/C(=C\c2ccc(O)c(OC)c2)N=C1C	-0.7	56.2*	-34.8	+
Cc1cc(=O)n2nc(-c3ccccc3)sc2n1	10.3	56.5*	-3.0	+
Cc1ccsc1C=Nc1ccc(O)cc1	10.6	51.1*	21.6	i
CCCN(CCC)c1ccc(/C=C/c2ccc3cc(OCC)ccc3n2)cc1	11.6	?	-94.7	+
COc1cc(NC(=O)c2cnc(N)s2)cc(C(=O)Nc2cccc(C(F)(F)F)c2)c1	31.3*	-13.2	-8.4	i
COc1cccc(-n2c(=S)sc3c(=O)n(-c4ccccc4OC)c(=S)[nH]c32)c1	-6.0	-2.7	41.3*	i
CC(=O)c1cccc(NC(=S)NC(=O)c2ccccc2Cl)c1	4.5	-8.6	21.9	i
O=C(c1ccc2nc(-c3ccco3)c(-c3ccco3)nc2c1)N1CCN(c2ccccc2)CC1	-19.2	93.7*	21.6	+
O=C(Nc1cccc2c1CCCC2)c1cc(C2CCCCN2C(=O)CCCc2ccccc2)on1 (configuration not stated)	nt	nt	-13.6	nt
